Measurements taken from article PMC5540273 (PLoS ONE, 2017).

Legend:
Settings in all cases: concentration: 1 μM, replicates: in singlicate; n = 1
KIT = test system: KIT
LATS1 = test system: LATS1
LATS2 = test system: LATS2
LCK = test system: LCK
LIMK1 = test system: LIMK1
LIMK2 = test system: LIMK2
LKB1 = test system: T1, LKB1
T1 construct: gene STK11

LOK = test system: T2, LOK
T2 construct: gene STK10

LRRK2 = test system: LRRK2
LTK = test system: LTK
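Also: KINOMEscan kinase panel screen.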

| SMILES | %Inh (KIT) [%] | %Inh (LATS1) [%] | %Inh (LATS2) [%] | %Inh (LCK) [%] | %Inh (LIMK1) [%] | %Inh (LIMK2) [%] | %Inh (LKB1) [%] | %Inh (LOK) [%] | %Inh (LRRK2) [%] | %Inh (LTK) [%] |
| --- | --- | --- | --- | --- | --- | --- | --- | --- | --- | --- |
| CS(=O)(=O)c1ccc(-c2c(-c3ncn[nH]3)sc(N3CCOCC3)c2C#N)cc1 | 28 | 24 | 9 | 8 | 0 | 3 | 0 | 31 | 0 | 28 |
| Cc1csc(-c2nc(Nc3ccncc3)c3ccccc3n2)n1 [GW869640] | 12 | 19 | 20 | 2 | 15 | 2 | 43 | 40 | 31 | 18 |
| CN(C)CCN(C)C(=O)c1cc(-c2ccncc2)c(-c2ccc(Cl)c(O)c2)o1.Cl.Cl [SB-710397] | 0 | 3 | 0 | 34 | 0 | 0 | 0 | 72 | 0 | 11 |
| Cc1cccc(-c2nc(Nc3cccc(C(N)=O)c3)c3ccccc3n2)n1 [GW876019] | 0 | 8 | 0 | 20 | 0 | 9 | 0 | 21 | 73 | 40 |
| Cc1ccccc1-n1cnc2c(N)ncnc21 [SKF-97510] | 0 | 0 | 3 | 100 | 16 | 15 | 0 | 0 | 0 | 0 |
| COc1ccccc1-c1ccc2c(NC(=O)C3CC3)n[nH]c2n1 [SB-711239] | 0 | 28 | 8 | 10 | 0 | 5 | 6 | 0 | 0 | 4 |
| O=C(Nc1ccccc1)Nc1cccc(Oc2ccc3nccn3n2)c1 | 100 | 0 | 30 | 33 | 0 | 0 | 24 | 18 | 0 | 0 |
| CC(C)(C)c1ccc(C(=O)Nc2cn3cc(Cl)ccc3n2)cc1 | 74 | 10 | 0 | 26 | 0 | 0 | 4 | 8 | 0 | 0 |
| Cc1cccc(-c2nc(C)cc(Nc3ccncc3)n2)n1 [GSK257997] | 17 | 0 | 0 | 34 | 11 | 19 | 8 | 0 | 0 | 16 |
| Cc1cc(NCC(c2ccccc2)c2ccccc2)nc(NCc2ccc(C(F)(F)F)cc2)n1 [GW497681] | 6 | 0 | 5 | 0 | 0 | 9 | 12 | 0 | 0 | 0 |
| COC(=O)c1c(-c2ccccc2)c2cc(OC)ccc2c(=O)n1Cc1ccccc1 | 93.3 | 31 | 0 | 0 | 0 | 0 | 8 | 9 | 0 | 11 |
| Clc1cc(Cl)cc(Nc2ccnc(Nc3cc(Cl)cc(Cl)c3)n2)c1 [GSK175726] | 40 | 0 | 17 | 27 | 10 | 31 | 14 | 0 | 0 | 0 |
| Cc1ccc(C(=O)Nc2ccc(Nc3ccnc4cc(-c5ccccn5)ccc34)cc2O)cc1.Cl [GW440146] | 89 | 0 | 0 | 84 | 0 | 2 | 9 | 14 | 4 | 12 |
| Cc1ccc(NC(=O)Nc2cc(C(C)(C)C)nn2-c2ccccc2)cc1 [GSK1014915] | 98.6 | 31 | 0 | 24 | 5 | 0 | 0 | 60 | 0 | 67 |
| COc1cccc(-c2cc(-c3c[nH]nc3-c3ccccn3)ccn2)c1 [GW680338] | 9 | 64 | 0 | 10 | 0 | 15 | 1 | 10 | 6 | 0 |
| Cl.c1ccc(-c2n[nH]cc2-c2ccnc(-c3ccc(CN4CCOCC4)cc3)c2)nc1 [GW776245] | 8 | 3 | 0 | 0 | 5 | 19 | 18 | 0 | 0 | 28 |
| COc1cccc(NC(=O)NC2CCN(c3ccnc(Nc4ccc(F)cc4)n3)C2)c1 (stereo not drawn) [GSK1379721] | 63 | 0 | 0 | 1 | 0 | 5 | 25 | 0 | 0 | 0 |
| CS(=O)(=O)c1ccc(-c2nc3n(c2-c2ccncc2)CCC3)cc1 [SKF-105942] | 0 | 0 | 0 | 8 | 19 | 0 | 0 | 0 | 0 | 0 |

| SMILES | %Inh (KIT) [%] | %Inh (LATS1) [%] | %Inh (LATS2) [%] | %Inh (LCK) [%] | %Inh (LIMK1) [%] | %Inh (LIMK2) [%] | %Inh (LKB1) [%] | %Inh (LOK) [%] | %Inh (LRRK2) [%] | %Inh (LTK) [%] |
| --- | --- | --- | --- | --- | --- | --- | --- | --- | --- | --- |
| CCn1c(-c2ccccn2)nc2cnccc21 [SB-736398] | 0 | 0 | 0 | 12 | 13 | 0 | 0 | 0 | 31 | 1 |
| Cc1c(Cn2ccn3c(=O)cc(N4CCOCC4)nc23)cccc1C(F)(F)F [GSK2289044] | 10 | 0 | 13 | 7 | 0 | 0 | 10 | 0 | 0 | 0 |
| Fc1cc(Cl)ccc1Nc1ccnc2cc(-c3ccc(CN4CCCCC4)o3)ccc12 [GW560116] | 61 | 3 | 0 | 35 | 0 | 0 | 0 | 0 | 0 | 8 |
| O=C(Nc1ccc2c(c1)OCO2)NC1CCN(c2ccnc(Nc3ccc(F)cc3)n2)C1 (stereo not drawn) [GSK1379724] | 54 | 0 | 0 | 12 | 41 | 0 | 0 | 0 | 28 | 0 |
| Fc1cc(Cl)ccc1Nc1ccnc2cc(I)ccc12 [GW551191] | 49 | 0 | 0 | 24 | 0 | 0 | 0 | 0 | 37 | 13 |
| Cc1c(O)cccc1Nc1ccnc2ccc(C(F)(F)F)cc12.Cl [GW466413] | 17 | 0 | 0 | 73 | 0 | 0 | 0 | 0 | 58 | 28 |
| NC(=O)c1nnc2ccccc2c1N | 10 | 0 | 0 | 0 | 0 | 5 | 0 | 10 | 75 | 0 |
| O=C(Nc1n[nH]c2cc(-c3cccc(F)c3F)ccc12)C1CC1 [SB-733894] | 18 | 0 | 22 | 0 | 0 | 0 | 0 | 0 | 0 | 0 |
| COc1cc2nccc(Nc3ccc(NC(=O)c4ccc(C)cc4)c(O)c3)c2cc1OC.Cl [GW440132] | 38 | 0 | 0 | 83 | 4 | 1 | 2 | 0 | 28 | 0 |
| Cc1cccc(-c2nc(Nc3ccc4[nH]ncc4c3)c3ccccc3n2)n1 [GW857175] | 3 | 1 | 50 | 10 | 6 | 2 | 14 | 19 | 15 | 0 |
| C[C@@H]1CCCCN1c1cc(-c2ccc3c(N)n[nH]c3c2)nc(N)n1 [GSK2258759] | 4 | 23 | 14 | 0 | 0 | 19 | 0 | 0 | 0 | 0 |
| Nc1ncnc2[nH]c(-c3ccccc3)nc12 [AH5015] | 21 | 0 | 0 | 26 | 15 | 0 | 0 | 0 | 34 | 91.4 |
| COc1ccc(CNC(=O)NC2CCN(c3ccnc(Nc4cc(OC)c(OC)c(OC)c4)n3)C2)cc1 (stereo not drawn) [GSK1379748] | 57 | 0 | 11 | 7 | 0 | 0 | 12 | 0 | 0 | 64 |
| Cn1cncc1-c1ccc2ncnc(Nc3ccc(OCc4ccccc4)cc3)c2c1 [GW320571] | 28 | 0 | 0 | 13 | 18 | 11 | 0 | 2 | 21 | 11 |
| Cn1ccc2ncnc(Oc3ccc(Nc4nc5ccccc5[nH]4)cc3)c21 | 77 | 0 | 0 | 0 | 0 | 0 | 3 | 93.7 | 0 | 0 |
| CC(C)(C)c1ccc(C(=O)Nc2cn3cc(-c4cccnc4)ccc3n2)cc1 | 91.5 | 23 | 10 | 8 | 16 | 20 | 24 | 79 | 0 | 19 |
| O=c1cc(N2CCOCC2)nc2n(Cc3cccc(Cl)c3Cl)ccn12 [GSK2286295] | 32 | 0 | 13 | 9 | 0 | 0 | 0 | 0 | 31 | 0 |
| Cc1ccc(-c2cc(-c3c[nH]nc3-c3ccccn3)ccn2)cc1 [GW684088] | 23 | 0 | 6 | 7 | 0 | 17 | 12 | 0 | 0 | 0 |
